High-throughput results: PubChem, several laboratories
Only some compounds are listed: those with a hit (about 5.6% of all), similar ones and a draw of the others.
PHOSPHO1 block – PHOSPHO1 (human) inhibition | Q8TCT1 | recombinant PHOSPHO1, absorbance phosphatase assay | inhibition, % at 13.3 µM | hit rate 1.1% among 290,000; in the data active = inhibition above about 60%
Target sequence (Q8TCT1 whole entry, looked up): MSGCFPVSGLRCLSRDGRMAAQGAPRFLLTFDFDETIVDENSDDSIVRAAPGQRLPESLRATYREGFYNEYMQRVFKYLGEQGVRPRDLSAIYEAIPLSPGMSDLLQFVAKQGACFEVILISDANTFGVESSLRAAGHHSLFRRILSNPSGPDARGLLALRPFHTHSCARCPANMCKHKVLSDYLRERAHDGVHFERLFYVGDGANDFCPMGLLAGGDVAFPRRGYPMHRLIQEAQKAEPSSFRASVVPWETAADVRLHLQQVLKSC
H9c2 protect – protects H9c2 cardiomyocytes from peroxide injury. AID 588492. H2O2 injury protection, ATPLite, 2 h. protection from H2O2 cell death, % at 20 µM. hit rate 0.63% among 360,000;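 active = compounds giving at least 50% protection of heart cells from peroxide-induced death in the single-dose screen, raw or plate-pattern-corrected value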
M18AAP inhibitor – blocks P. falciparum M18 aspartyl aminopeptidase; recombinant PfM18AAP, H-Glu-NHMec fluorogenic cleavage; inhibition, % at 7.35 µM; hit rate 1.2% among 290,000;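 active = inhibition above the campaign mean inhibition over all tested compounds plus 3 SD, cut at about 28% in these data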
ALR H2O2 inh – blocks human ALR sulfhydryl oxidase activity. inhibition, % (concentration not given with the values). AID 485317. purified ALR, DTT oxidation, H2O2 HRP-luminol luminescence. hit rate 3.8% among 290,000;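 active = mean replicate inhibition above about 79%, with every replicate also reaching it, limit read from the data; inconclusive = only one of the two criteria met; inactive = mean below limit and not every replicate reaching it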
Target sequence (P55789 whole entry, looked up): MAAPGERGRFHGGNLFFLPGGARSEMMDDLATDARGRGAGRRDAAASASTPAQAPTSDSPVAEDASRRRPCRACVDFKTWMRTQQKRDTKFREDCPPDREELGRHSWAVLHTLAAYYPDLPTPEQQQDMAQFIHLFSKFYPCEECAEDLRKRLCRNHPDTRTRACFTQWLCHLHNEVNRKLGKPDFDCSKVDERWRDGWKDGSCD
PfG6PD inh – PfG6PD (Plasmodium falciparum) enzyme inhibition; inhibition, % at 20 µM; hit rate 0.78% among 350,000; PfGluPho enzyme, NADPH resazurin-diaphorase fluorescence;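 active = inhibition reaching at least a set limit at 20 µM in the primary screen, cut at about 59% in these data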
PfG6PD confirm – PfG6PD inhibition, single-dose confirmed | shares compounds with PfG6PD inh | recombinant PfGluPho, NADPH-diaphorase-resazurin fluorescence | AID 504753 | inhibition, % at 20 µM | hit rate 34% among 2,400;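 active = inhibition of at least 50% at 20 µM in any single replicate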
Diaphorase 10uM – counter-screen for P. falciparum G6PD inhibitors: diaphorase inhibitors, oxidizers; diaphorase-coupled resazurin reduction, fluorescence, NADPH 10 uM; shares compounds with PfG6PD inh; hit rate 39% among 820; inhibition, % at 20 µM;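 active = average inhibition reaching 50% or more with the compound at 20 µM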;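 also: resorufin red fluorescence formed as diaphorase reduces resazurin using NADPH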
Diaphorase 30uM – inhibits diaphorase or oxidizes, flagging false PfG6PD hits | hit rate 29% among 820 | shares compounds with PfG6PD inh | Diaphorase/resazurin coupled assay, resorufin fluorescence, 30 uM NADPH | inhibition, % at 20 µM | AID 504863;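 active = inhibition averaging 50% or more, tested at 20 µM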
A number is an active result.

How did COc1ccc(CCn2c(NN)nc3c2c(=O)[nH]c(=O)n3C)cc1 do in these assays?
PHOSPHO1 block: inactive; H9c2 protect: inactive; M18AAP inhibitor: inactive; ALR H2O2 inh: inactive; PfG6PD inh: 103.4; PfG6PD confirm: 88.2; Diaphorase 10uM: inactive; Diaphorase 30uM: inactive

What do the screens show for `COC(=O)c1sc(=S)n(-c2cc(F)ccc2F)c1N`?
PHOSPHO1 block: inactive; H9c2 protect: inactive; M18AAP inhibitor: inactive; ALR H2O2 inh: inactive; PfG6PD inh: 59.5; PfG6PD confirm: inactive

Results for CC(C)(C)c1ccc(OCCn2nc(C(=O)O)c3ccccc3c2=O)cc1 ?
PHOSPHO1 block: inactive; H9c2 protect: inactive; M18AAP inhibitor: inactive; ALR H2O2 inh: inactive; PfG6PD inh: 62; PfG6PD confirm: inactive

Results for COC(=O)c1ccc(NS(=O)(=O)NC(=O)c2cn(C)c3ccccc23)cc1 ?
PHOSPHO1 block: inactive; H9c2 protect: inactive; M18AAP inhibitor: inactive; ALR H2O2 inh: inactive; PfG6PD inh: inactive

Results for CN(C)c1ccc(C=c2c3cc([N+](=O)[O-])ccc3n3c2cc(-c2ccccc2)[n+]3C)cc1 ?
H9c2 protect: inactive; PfG6PD inh: 120; PfG6PD confirm: 93; Diaphorase 10uM: inactive; Diaphorase 30uM: inactive

How did O=C1C(c2cc(=O)c3ccccc3[nH]2)=C(O)c2ccccc21 do in these assays?
PHOSPHO1 block: inactive; H9c2 protect: inactive; M18AAP inhibitor: inactive; ALR H2O2 inh: inactive; PfG6PD inh: 82.9; PfG6PD confirm: 65.2; Diaphorase 10uM: 50.5; Diaphorase 30uM: inactive

Results for COCCCN(Cc1cc(OC)c(OC)c(OC)c1)C(=S)Nc1cccc(Cl)c1 ?
H9c2 protect: inactive; PfG6PD inh: inactive

How did Cc1ccc(-c2nc3ccccc3nc2-c2ccccc2)cc1 do in these assays?
PHOSPHO1 block: inactive; H9c2 protect: inactive; M18AAP inhibitor: inactive; ALR H2O2 inh: inactive; PfG6PD inh: inactive

What do the screens show for `O=C(Cc1ccc(Cl)c(Cl)c1)N1CCOCC1`?
PHOSPHO1 block: inactive; H9c2 protect: inactive; M18AAP inhibitor: inactive; PfG6PD inh: inactive

Results for Cc1cccc(OCCCC(=O)Nc2ccc(S(=O)(=O)Nc3nccs3)cc2)c1C ?
PHOSPHO1 block: inactive; H9c2 protect: inactive; M18AAP inhibitor: inactive; ALR H2O2 inh: inactive; PfG6PD inh: inactive

How did COc1cccc(-c2nc(-c3ccccc3)c(-c3ccccc3)[nH]2)c1OCC(=O)O do in these assays?
PHOSPHO1 block: inactive; H9c2 protect: inactive; M18AAP inhibitor: inactive; ALR H2O2 inh: inactive; PfG6PD inh: inactive

Results for COC(=O)CCC(=O)OC1(C)C(=O)C=C2C=C(C3CC3)N(CCc3c[nH]c4ccccc34)C=C2C1=O (stereo not given) ?
PHOSPHO1 block: inactive; H9c2 protect: inactive; PfG6PD inh: 64.9; PfG6PD confirm: inactive

What do the screens show for `COc1ccc(-c2csc(NC(=O)COC(=O)c3ccco3)n2)cc1`?
PHOSPHO1 block: inactive; H9c2 protect: inactive; M18AAP inhibitor: inactive; ALR H2O2 inh: inactive; PfG6PD inh: 59.9; PfG6PD confirm: inactive

How did O=C(CSc1ccc(Cl)cc1)N/N=C/c1cccnc1 do in these assays?
PHOSPHO1 block: inactive; H9c2 protect: inactive; M18AAP inhibitor: inactive; ALR H2O2 inh: inactive; PfG6PD inh: 63; PfG6PD confirm: inactive

What do the screens show for `O=C(CSc1cn(CC(=O)N2CCCCCC2)c2ccccc12)NCC1CCCO1` (stereo not given)?
PHOSPHO1 block: inactive; H9c2 protect: inactive; M18AAP inhibitor: inactive; ALR H2O2 inh: inactive; PfG6PD inh: inactive

How did CSc1cnn(Cc2ccccc2)c(=O)c1SCc1ccccc1 do in these assays?
PHOSPHO1 block: inactive; H9c2 protect: inactive; M18AAP inhibitor: inactive; ALR H2O2 inh: inactive; PfG6PD inh: 66; PfG6PD confirm: inactive

What do the screens show for `N#Cc1cc2ccncc2c2ccccc12`?
H9c2 protect: inactive; PfG6PD inh: inactive

How did CCCCCCCCSC1=CC(=O)C(OC)=C(OC)C1=O do in these assays?
H9c2 protect: inactive; PfG6PD inh: 125; PfG6PD confirm: 86; Diaphorase 10uM: 67; Diaphorase 30uM: inactive

Results for CCn1c(SCC(=O)Nc2cccc(OC)c2)nc2ccccc2c1=O ?
PHOSPHO1 block: inactive; H9c2 protect: inactive; M18AAP inhibitor: inactive; ALR H2O2 inh: inactive; PfG6PD inh: inactive

What do the screens show for `CCN1CCN(Cc2ccc(NC(=O)c3ccc(C)c(NC(=O)c4ccno4)c3)cc2C(F)(F)F)CC1`?
PHOSPHO1 block: inactive; H9c2 protect: inactive; ALR H2O2 inh: inactive; PfG6PD inh: inactive

Results for COc1ccc(CCNC(=O)C2COc3ccccc3O2)cc1OC (stereo not given) ?
H9c2 protect: inactive; PfG6PD inh: inactive

How did NC(=S)N/N=C/c1c[nH]c2ccc(OCc3ccccc3)cc12 do in these assays?
PHOSPHO1 block: inactive; H9c2 protect: inactive; M18AAP inhibitor: inactive; ALR H2O2 inh: 98.9; PfG6PD inh: 59.9; PfG6PD confirm: inactive

What do the screens show for `CCC1CCc2c(sc(NC(=O)c3cnccn3)c2C(N)=O)C1` (stereo not given)?
PHOSPHO1 block: inactive; H9c2 protect: inactive; M18AAP inhibitor: inactive; PfG6PD inh: 69; PfG6PD confirm: inactive

How did Cc1cccc(-c2nc(Nc3ccc(N4CCOCC4)cc3)c3ccccc3n2)c1 do in these assays?
PHOSPHO1 block: inactive; H9c2 protect: inactive; M18AAP inhibitor: inactive; PfG6PD inh: inactive

How did CCC(C)(C)C1CCC2(CC1)NC(=O)N(CC(=O)N1CCN(S(=O)(=O)c3cc(C)ccc3C)CC1)C2=O (stereo not given) do in these assays?
H9c2 protect: inactive; M18AAP inhibitor: inactive; ALR H2O2 inh: inactive; PfG6PD inh: inactive

What do the screens show for `O=C(c1ccccc1)N(CCCl)C(=O)N(CCCl)C(=O)c1ccccc1`?
H9c2 protect: inactive; PfG6PD inh: inactive

How did CCc1ccc(OCC(=O)N/N=C/c2cc([N+](=O)[O-])ccc2N2CCOCC2)cc1 do in these assays?
PHOSPHO1 block: inactive; H9c2 protect: inactive; M18AAP inhibitor: inactive; ALR H2O2 inh: inactive; PfG6PD inh: 96; PfG6PD confirm: 56; Diaphorase 10uM: inactive; Diaphorase 30uM: inactive

How did Cc1ccc(/C=C/C(=O)N2CCN(c3ncccn3)CC2)o1 do in these assays?
PHOSPHO1 block: inactive; H9c2 protect: inactive; M18AAP inhibitor: inactive; ALR H2O2 inh: inactive; PfG6PD inh: 64; PfG6PD confirm: inactive

What do the screens show for `NC(=S)N/N=C\c1c2ccccc2cc2ccccc12`?
PHOSPHO1 block: inactive; H9c2 protect: inactive; M18AAP inhibitor: inactive; ALR H2O2 inh: inactive; PfG6PD inh: inactive

How did CC(Sc1nnc(-c2ccncc2)n1C)C(=O)Nc1ccc(N2CCOCC2)cc1 (stereo not given) do in these assays?
H9c2 protect: inactive; ALR H2O2 inh: inactive; PfG6PD inh: inactive

Results for CCOC(=O)C1=CCN(S(=O)(=O)c2ccc(C)cc2)[C@H]1c1ccccc1Cl ?
H9c2 protect: inactive

What do the screens show for `CCOC(=O)c1c(CSc2ccccc2)n(C)c2cc(Br)c(OCC(O)CNC(CO)(CO)CO)cc12` (stereo not given)?
PHOSPHO1 block: inactive; H9c2 protect: inactive; M18AAP inhibitor: inactive; ALR H2O2 inh: inactive; PfG6PD inh: 61; PfG6PD confirm: inactive
